The record followed here is ChEMBL document CHEMBL4808148, “HDAC6 screening dataset using tau-based substrate in an enzymatic assay yields selective inhibitors and activators” (2021).

Out of some 5,600 compounds screened, about 390 (7%) showed an effect of 50% or more. The full list was thinned out, with strong results kept by preference. Non-standard residues stand in square brackets, D forms with d. Residues, ends and D or L forms follow the SMILES beside them. dPhe(4-Cl) = N[C@H](Cc1ccc(Cl)cc1)C(=O)O; d2Nal = N[C@H](Cc1ccc2ccccc2c1)C(=O)O; dCit = NC(=O)NCCC[C@@H](N)C(=O)O; d3Pal = N[C@H](Cc1cccnc1)C(=O)O

Assay [1] addresses T1, Protein deacetylase HDAC6 (Homo sapiens) (UniProt Q9UBN7).
T1 sequence (whole entry): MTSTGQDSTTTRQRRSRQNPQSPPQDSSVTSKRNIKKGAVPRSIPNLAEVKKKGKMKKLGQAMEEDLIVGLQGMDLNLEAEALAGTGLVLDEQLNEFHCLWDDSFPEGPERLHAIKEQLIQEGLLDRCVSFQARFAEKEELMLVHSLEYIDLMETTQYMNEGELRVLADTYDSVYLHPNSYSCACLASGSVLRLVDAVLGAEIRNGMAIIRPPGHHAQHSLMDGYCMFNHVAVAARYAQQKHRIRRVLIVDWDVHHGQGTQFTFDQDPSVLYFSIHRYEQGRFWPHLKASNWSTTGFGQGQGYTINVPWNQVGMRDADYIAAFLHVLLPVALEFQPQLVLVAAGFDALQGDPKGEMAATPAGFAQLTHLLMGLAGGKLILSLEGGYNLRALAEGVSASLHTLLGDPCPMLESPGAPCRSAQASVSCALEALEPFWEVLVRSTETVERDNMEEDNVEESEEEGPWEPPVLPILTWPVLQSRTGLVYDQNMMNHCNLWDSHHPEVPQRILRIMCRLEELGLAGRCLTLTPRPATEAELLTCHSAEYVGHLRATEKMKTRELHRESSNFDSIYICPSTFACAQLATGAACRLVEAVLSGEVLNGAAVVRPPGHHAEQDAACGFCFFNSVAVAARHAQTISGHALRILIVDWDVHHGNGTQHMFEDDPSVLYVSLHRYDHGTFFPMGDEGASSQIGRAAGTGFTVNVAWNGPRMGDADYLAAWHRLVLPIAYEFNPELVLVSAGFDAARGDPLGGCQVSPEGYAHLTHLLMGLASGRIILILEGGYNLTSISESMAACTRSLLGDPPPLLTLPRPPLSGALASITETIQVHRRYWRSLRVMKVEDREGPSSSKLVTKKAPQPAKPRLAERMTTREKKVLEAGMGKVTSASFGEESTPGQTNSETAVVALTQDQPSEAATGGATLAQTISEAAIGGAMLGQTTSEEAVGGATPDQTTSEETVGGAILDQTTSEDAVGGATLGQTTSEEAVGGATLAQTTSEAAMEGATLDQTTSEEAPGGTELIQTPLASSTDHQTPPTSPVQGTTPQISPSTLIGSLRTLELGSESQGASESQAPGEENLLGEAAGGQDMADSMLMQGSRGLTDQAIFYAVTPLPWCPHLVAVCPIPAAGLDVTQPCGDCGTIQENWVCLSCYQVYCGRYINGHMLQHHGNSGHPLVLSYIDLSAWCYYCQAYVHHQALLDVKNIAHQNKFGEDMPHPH
The following applies: at 10 µM.

The target of assay [2] is Protein deacetylase HDAC6 (Homo sapiens) (UniProt Q9UBN7). Conditions: at 10 µM. The source holds these as a separate data set.

For the compound `COc1cccc([C@H](O)C2CCN(CCc3ccc(F)cc3)CC2)c1OC`, the inhibition (as a rule, the change of the read-out against control, counted positive when it falls) in assay [1] is -1.53%. Take `CNc1cc2c(Nc3cccc(Br)c3)ncnc2cn1`: the inhibition in assay [1] amounted to 9.09%.

On to `CC(C)(C)c1ccc(/C=C/C(=O)Nc2ccc3c(c2)OCCO3)cc1`, for which the inhibition in assay [1] came out at -7.4%. Consider `O=c1c2ccccc2nc2n1CCc1c-2[nH]c2ccccc12`, for which the inhibition in assay [1] came to 84.3%.

With `O=C(O)[C@@H](S)[C@@H](S)C(=O)O`, in assay [1], the inhibition is 28.7%. Take `C[C@@H]1CN(CC(=O)Nc2ccc3c(c2)Cc2cccc(-c4cc(=O)cc(N5CCOCC5)o4)c2S3)C[C@H](C)O1`: the inhibition in assay [1] stood at 61%. Turning to `CC(C)(C)NC(=O)[C@@H]1C[C@@H]2CCCC[C@@H]2CN1C[C@@H](O)[C@H](Cc1ccccc1)NC(=O)[C@H](CC(N)=O)NC(=O)c1ccc2ccccc2n1`, the inhibition in assay [1] was 2.2%.

In the case of `O=[N+]([O-])c1cc([N+](=O)[O-])c(/C=C/c2ccc(Cl)c(Cl)c2)cc1/C=C/c1ccc(Cl)c(Cl)c1`, in assay [1], the inhibition worked out at 7.35%. Still for that read-out and setting: the figure for `NC(=O)c1cccc(-c2cc(Nc3ccc(OC(F)(F)F)cc3)ncn2)c1` is -8.36%. In the case of `CCCCOc1ccc(C(=O)Nc2ccc(F)cc2F)cc1`, the inhibition in assay [1] was 69.8%. For the compound `CCCCc1nc2ccn(CC(=O)N(C)C)c(=O)c2n1Cc1ccc(-c2ccccc2-c2nnn[nH]2)cc1`, in assay [1], the inhibition was 0.96%. Same read-out and setting: to `Clc1cccc2c1CN(C1=NCCN1)C2` belongs -3.56%. As to `Cc1cn([C@H]2C=C[C@@H](CO)O2)c(=O)[nH]c1=O`, the inhibition in assay [1] was 102%. As for `Cc1cc(CC(C)CC(C)(C)C)n(O)c(=O)c1` (stereo unspecified), the inhibition in assay [1] was determined as -5.15%.

On to `NC(Cc1ccc(Cl)cc1)C(=O)O` (racemic), for which, in assay [1], the inhibition was 19.5%. In the case of `CC(C)=CCOc1ccc(/C=C/C(=O)c2ccc(OCC=C(C)C)cc2OCC(=O)O)cc1`, the inhibition in assay [1] turned out to be -0.94%. For the compound `COc1cc(N)cn[n+]1-c1ccccc1`, the inhibition in assay [1] came to 15.3%. Still for that read-out and setting: the figure for `CCC[C@@H](NC(=O)N1C(=O)C(CC)(CC)[C@@H]1Oc1ccc(C(=O)N2CCN(C)CC2)cc1)c1ccc2c(c1)OCO2` is 9.19%; for `CC(=O)OC[C@H]1O[C@@H](n2ccc(=O)[nH]c2=O)[C@H](OC(C)=O)[C@@H]1OC(C)=O` it is 41.6%. The same measure, in the same setting: to `CN(C)C(=O)Nc1cccc(-c2ccc(N(C)C)cc2)c1` belongs 94.6%; to `COc1ccc2cc([C@H](C)C(=O)O)ccc2c1`, -2.33%; to `Cc1ccc(Oc2ccccc2-c2csc(N=C3NCCCN3)n2)c(C)c1`, 38.2%.

`Clc1ccc2nsnc2c1NC1=NCCN1`: the inhibition in assay [1] was -9.25%. In the case of `Cc1ccccc1/N=N/c1ccc(/N=N/c2c(O)ccc3ccccc23)c(C)c1`, the inhibition in assay [1] was 12%. Consider `Cc1csc2c(N[C@@H](C)CN3CCN(S(=O)(=O)c4ccc(Cl)c(Cl)c4)CC3)ncnc12`, for which the inhibition in assay [1] was 7.29%. `O=C(O)[C@H]1O[C@H](Oc2cc3oc(-c4ccccc4)cc(=O)c3c(O)c2O)[C@H](O)[C@@H](O)[C@@H]1O`: the inhibition in assay [1] amounted to 61.7%.

With `Cc1noc(-c2ccc(-c3ccc(CC(=O)O)cc3)cc2)c1NC(=O)O[C@H](C)c1ccccc1`, in assay [1], the inhibition is 15.4%. Take `COc1cc(OC)cc(N(CCNC(C)C)c2ccc3ncc(-c4cnn(C)c4)nc3c2)c1`: the inhibition in assay [1] is -0.23%.

`Cn1c(-c2ccccc2)nnc1S(C)(=O)=O`: the inhibition in assay [1] is 36%. Same read-out and setting: to `CC(=O)N[C@H](Cc1ccc2ccccc2c1)C(=O)N[C@H](Cc1ccc(Cl)cc1)C(=O)N[C@H](Cc1cccnc1)C(=O)N[C@@H](CO)C(=O)N[C@@H](Cc1ccc(O)cc1)C(=O)N[C@H](CCCNC(N)=O)C(=O)N[C@@H](CC(C)C)C(=O)N[C@@H](CCCNC(=N)N)C(=O)N1CCC[C@H]1C(=O)N[C@H](C)C(N)=O` (Ac-[d2Nal][dPhe(4-Cl)][d3Pal]SY[dCit]LRP[dA]-NH2) belongs 30.9%; to `Cc1sc(N)c(C(=O)c2cccc(C(F)(F)F)c2)c1C`, 17.1%.

Consider `O=C(CN1CCN(Cc2ccc3c(c2)OCO3)CC1)N1c2ccccc2Sc2ccccc21`, for which the inhibition in assay [1] came to 8.76%. For the compound `CNCC(=O)O`, in assay [1], the inhibition was found to be 15.9%. Same read-out and setting: to `N[C@H](C(=O)O)c1ccc(O)cc1` belongs 4.75%; to `COc1ccc(-n2c(C)c([N+](=O)[O-])c3ccc(O)cc32)cc1`, 12.7%.

`NC(=O)c1sc(-c2ccsc2)cc1N`: the inhibition in assay [1] was found to be 101%.

For `CCCCCCCCCCCCCC[C@@H](O)[C@@H](O)[C@@H](N)CO`, the inhibition in assay [1] was 0.56%. On to `CC(C)n1nc(C#Cc2ccccc2)c2c(N)ncnc21`, for which the inhibition in assay [1] was determined as 19%.

For the compound `COc1cc(C[C@@H](CO)[C@H](CO)Cc2ccc(O)c(OC)c2)ccc1O`, the inhibition in assay [1] amounted to 21.1%. `Nc1ccc(-c2nc3ccc(-c4nc5ccc(N)cc5[nH]4)cc3[nH]2)cc1`: the inhibition in assay [1] is 61.9%. For the compound `OCCN1CCN(CCCN2c3ccccc3Sc3ccc(Cl)cc32)CC1`, in assay [1], the inhibition was 36.5%. For `C[C@H](NC(=O)/C(C#N)=C/c1ccc(O)c(O)c1)c1ccccc1`, the inhibition in assay [1] was determined as 30.1%. BLEOMYCIN SULFATE, CHEMBL6067493: the inhibition in assay [2] turned out to be 23.1%. In the case of CYANOCOBALAMIN, CHEMBL2110563, in assay [2], the inhibition was -2.71%.

In the case of FLUPENTIXOL, CHEMBL6066864, the inhibition in assay [2] was found to be 88.9%.

Turning to `O=C(c1ccc(OCCN2CCCCC2)cc1)c1c(-c2ccc(O)cc2)sc2cc(O)ccc12`, the inhibition in assay [1] was found to be 38.5%.
